Only a selection was taken, and hits are over-represented in it overall.
PKM2 inhibitor: inhibitors of human pyruvate kinase M2 | hit rate 0.058% among 260,000 | AID 1634 | purified PKM2, ATP generation, Kinase-Glo luminescence | Potency, µM (doses to about 57.5 µM), inactives show top-dose activity change, negative = inhibition, usual class: inhibitors | P14618; active = well fitted inhibition curve with a large enough effect; note: nearly all actives have a fitted effect of over 60% in size
Target sequence (P14618 whole entry, looked up): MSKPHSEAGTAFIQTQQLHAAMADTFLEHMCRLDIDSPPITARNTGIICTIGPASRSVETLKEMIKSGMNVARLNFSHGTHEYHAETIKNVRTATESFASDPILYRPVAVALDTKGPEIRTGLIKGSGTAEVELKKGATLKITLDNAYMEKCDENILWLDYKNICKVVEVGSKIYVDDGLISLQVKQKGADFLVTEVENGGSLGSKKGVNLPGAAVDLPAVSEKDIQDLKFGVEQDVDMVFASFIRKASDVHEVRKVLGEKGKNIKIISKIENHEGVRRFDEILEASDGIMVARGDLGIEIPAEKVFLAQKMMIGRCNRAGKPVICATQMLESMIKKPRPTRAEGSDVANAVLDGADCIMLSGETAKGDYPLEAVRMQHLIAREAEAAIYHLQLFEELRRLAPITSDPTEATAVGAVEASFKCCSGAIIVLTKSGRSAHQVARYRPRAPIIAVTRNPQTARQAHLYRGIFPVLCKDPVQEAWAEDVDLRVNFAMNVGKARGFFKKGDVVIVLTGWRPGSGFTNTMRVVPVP
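Enzyme run at intermediate activity with final 0.1 mM ADP, 0.5 mM PEP (50 mM imidazole pH7.2, 50 mM KCl, 7 mM MgCl2), incubated 1 h at r.t. ATP formed read by Kinase-Glo luminescence, normalized to no-enzyme (full inhibition) and uninhibited wells.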
* hit, by the source's call; [ ] = dose if it differs, or a comment. Potency is the fitted concentration of half-maximal effect.

What do the screens show for `CCOC(=O)c1c(-c2ccc(C)o2)csc1NC(=S)NC(=O)c1cccs1`?
PKM2 inhibitor: 37%

What do the screens show for `CCC1CCCCN1S(=O)(=O)c1ccc2[nH]c(=O)ccc2c1` (stereo not given)?
PKM2 inhibitor: 30%

How did COC(=O)Nc1c(-c2ccccc2)nc2ccccn12 do in these assays?
PKM2 inhibitor: 36%

How did COc1cc2cc(C#N)c(SCC(=O)Nc3cc(C)on3)nc2cc1OC do in these assays?
PKM2 inhibitor: 64%

What do the screens show for `COc1cc(/C=C2\SC(=O)N(CCNC(=O)c3sc4cc(F)ccc4c3Cl)C2=O)cc(OC)c1OC`?
PKM2 inhibitor: 54%

Results for CC(=O)Oc1ccc(C(=O)Nc2cccc(C(=O)c3cccc(NC(=O)c4ccc(OC(C)=O)cc4)c3)c2)cc1 ?
PKM2 inhibitor: 32%

Results for Cc1ccc(Nc2c(-c3ccc(C)o3)nc3ncccn23)cc1 ?
PKM2 inhibitor: 57%

Results for Cc1ccc(C(=O)O/N=C(\N)c2ccccc2)c(Cl)c1 ?
PKM2 inhibitor: 18µM*

What do the screens show for `COc1ccc(CNC(=O)C2=CCN(S(=O)(=O)c3ccc(C)cc3)CC2)cc1`?
PKM2 inhibitor: 95%

How did O=C(Oc1ccc2ccc(O)cc2c1)c1ccccc1Cl do in these assays?
PKM2 inhibitor: 50%

What do the screens show for `COc1ccc(CN=C2NN=C(c3ccccc3)CS2)cc1`?
PKM2 inhibitor: 46%

What do the screens show for `CCOC(=O)c1c(-c2ccccc2)csc1NC(=O)CSc1nnc(C)s1`?
PKM2 inhibitor: 60%

How did COc1ccc(N2Cc3ccccc3C2=O)cc1 do in these assays?
PKM2 inhibitor: 14µM*

How did CCOC(=O)N1CCN(S(=O)(=O)c2ccc(OCC)cc2)CC1 do in these assays?
PKM2 inhibitor: 35%

How did CCc1ccccc1Nc1nn2c(=O)c3ccc(C(=O)NCc4ccccn4)cc3nc2s1 do in these assays?
PKM2 inhibitor: 34%

What do the screens show for `COc1ccc2c(c1)-c1nc(NC(=O)c3cccs3)sc1CC2`?
PKM2 inhibitor: 1%

Results for Cc1cc2c(cc1S(=O)(=O)Nc1cccc(C)c1C)n(C)c(=O)c(=O)n2C ?
PKM2 inhibitor: 87%

Results for Cc1cc(O)c(C(C)C)cc1N=C1CSC(=O)N1 ?
PKM2 inhibitor: 40%

How did CC(=O)Nc1ccc(C(=O)OCc2ccccc2Br)cc1 do in these assays?
PKM2 inhibitor: 1%

Results for Cc1ccc(-n2[nH]c(C)c(/C=N/n3c(C)nc4ccccc4c3=O)c2=O)cc1 ?
PKM2 inhibitor: 13µM*

What do the screens show for `O=C1c2ccccc2C(=O)N1Cc1ccc2c(c1)OCO2`?
PKM2 inhibitor: 44%

How did C=C1C(=O)C=C2CN(C(=O)c3ccccc3)[C@@](Cc3ccc(OC)cc3)(C(=O)OC)[C@@H]12 do in these assays?
PKM2 inhibitor: 42%

Results for CC(=O)c1c(C)[nH]c(C(=O)Nc2ccc(F)c(F)c2F)c1C ?
PKM2 inhibitor: 35%

What do the screens show for `Cc1c(O)c(O)cc2c1oc1c3ccccc3oc(=O)c21`?
PKM2 inhibitor: 38%

Results for CCOc1ccc(-c2ccc(SC)nn2)cc1 ?
PKM2 inhibitor: 3.2µM*

Results for CCOC(=O)C(NC(=O)CC)(Nc1ccc(S(N)(=O)=O)cc1)C(F)(F)F (stereo not given) ?
PKM2 inhibitor: -11%

Results for CCCn1c(NC(=O)c2ccco2)nc2ccccc21 ?
PKM2 inhibitor: 87%

What do the screens show for `Cn1c(-c2ccc([N+](=O)[O-])cc2)nc2ccccc21`?
PKM2 inhibitor: 50%

Results for COc1ccccc1C(=O)Nc1ncc2c(n1)CC(c1ccco1)CC2=O (stereo not given) ?
PKM2 inhibitor: 46%

What do the screens show for `CCN1C(=O)c2ccccc2S(=O)(=O)c2ccc(C(=O)NCc3cccnc3)cc21`?
PKM2 inhibitor: 38%

How did CCOc1ccc(NC(c2ccccn2)c2oc(CO)cc(=O)c2O)cc1 (stereo not given) do in these assays?
PKM2 inhibitor: 41%

What do the screens show for `O=C(CN1CCSC1=NCc1ccccc1)c1ccc(Cl)cc1`?
PKM2 inhibitor: 36%

How did COc1ccccc1S(=O)(=O)N1CCN(S(=O)(=O)c2ccccc2C#N)CC1 do in these assays?
PKM2 inhibitor: 87%

What do the screens show for `CN1CCC(N(CCc2ccccc2)C(=O)CCC(=O)O)CC1`?
PKM2 inhibitor: 3%

What do the screens show for `COCC(C)n1c(SCC(=O)N(C)C2CCS(=O)(=O)C2)nc2ccccc2c1=O` (stereo not given)?
PKM2 inhibitor: 30%

How did COc1ccc(S(=O)(=O)c2cnc3ccccc3n2)cc1 do in these assays?
PKM2 inhibitor: 44%

How did COc1ccc(CCNC(=S)N2CCN(S(=O)(=O)c3ccccc3F)CC2)cc1 do in these assays?
PKM2 inhibitor: 49%

What do the screens show for `CCn1c(C)nc2cc(-c3nc4n(n3)Cc3ccccc3-4)ccc21`?
PKM2 inhibitor: 16µM*

What do the screens show for `COC(=O)[C@@]1(Cc2ccc(F)cc2)[C@H]2c3cc(C(=O)N(C)C)n(CCc4ccc(O)c(O)c4)c3C[C@H]2CN1C(=O)c1ccccc1`?
PKM2 inhibitor: 42%

What do the screens show for `CCn1c(CCc2ccccc2)nc2ccccc21`?
PKM2 inhibitor: 31%

How did C=C(C)C(=O)Nc1cccc(C2=NOC3(C2)C[C@@H](C(N)=O)N(C(=O)/C=C/C=C/C)C3)c1 (stereo not given in full) do in these assays?
PKM2 inhibitor: 87%

Results for Cc1ccc(C2=C/C(=C/c3cccnc3)C(=O)O2)c(C)c1 ?
PKM2 inhibitor: 45%

What do the screens show for `CCOC(=O)c1c(C2CC2)csc1NC(=O)COC(=O)c1cnc(Cl)c(Cl)c1`?
PKM2 inhibitor: 50%

Results for CCC(=O)Oc1ccc(C(=O)Nc2ccc3c(c2)OCO3)cc1 ?
PKM2 inhibitor: 14µM*

What do the screens show for `Cc1ccc(N=Cc2c(C)[nH]n(-c3nc4ccccc4[nH]3)c2=O)cc1`?
PKM2 inhibitor: 10µM*

How did COc1ccc(CCNC(=O)CCSc2nc(-c3ccco3)cc(C(F)(F)F)n2)cc1OC do in these assays?
PKM2 inhibitor: 82%

How did COc1ccccc1CC(=O)NNS(=O)(=O)c1ccc([N+](=O)[O-])cc1 do in these assays?
PKM2 inhibitor: 39%

How did Cc1ccc2c(c1)C(N1CCCC1=O)CC(c1ccco1)N2 (stereo not given) do in these assays?
PKM2 inhibitor: 14µM*

How did Cc1cc(NC(=O)CSc2nc3c(cc2C#N)CCC3)no1 do in these assays?
PKM2 inhibitor: 82%

How did CCOc1cc(NC(=O)c2cccs2)c(OCC)cc1NC(=O)c1cccnc1 do in these assays?
PKM2 inhibitor: 79%

How did Cc1ccc(-c2nc3ccccc3n2C)o1 do in these assays?
PKM2 inhibitor: 13µM*

How did Cc1nonc1CC(=O)N1CCCC(C(=O)c2ccc(Cl)cc2)C1 (stereo not given) do in these assays?
PKM2 inhibitor: 131%

What do the screens show for `Cn1c(Cn2cnc3ccccc32)nc2ccccc21`?
PKM2 inhibitor: 59%

Results for Cc1c(C(=O)OCC[N+]2(C)CCCCC2)oc2ccccc12 ?
PKM2 inhibitor: 107%

What do the screens show for `COc1ccc(NC(=O)c2cc([N+](=O)[O-])ccc2O)cc1`?
PKM2 inhibitor: 16µM*

How did C/C(=N\NC(=O)C1CCCN(S(=O)(=O)c2ccccc2)C1)c1ccccn1 (stereo not given) do in these assays?
PKM2 inhibitor: 2%

What do the screens show for `CCCCOP(=O)(OCCCC)C1(NS(=O)(=O)c2ccccc2)C=CC(=O)c2ccccc21` (stereo not given)?
PKM2 inhibitor: 53%

What do the screens show for `COc1cccc(-n2cn[nH]c2=S)c1`?
PKM2 inhibitor: 14µM*

What do the screens show for `COc1cccc(CNC(=O)C2CCN(S(=O)(=O)c3ccc4c(c3)OCCO4)CC2)c1`?
PKM2 inhibitor: 64%

How did COc1ccc2c(c1)c(C(=O)N/N=C/c1ccc(O)c(O)c1)c(C)n2C do in these assays?
PKM2 inhibitor: 48%

Results for Cc1ccc2nc(-c3ccccn3)[nH]c2c1 ?
PKM2 inhibitor: 16µM*

What do the screens show for `c1ccc2c(c1)Cc1cc3cc4c(cc3nc1-2)OCO4`?
PKM2 inhibitor: 8.9µM*

High-throughput results deposited in PubChem by National Center for Advancing Translational Sciences (NCATS).
